TDP1 block = inhibitors of human tyrosyl-DNA phosphodiesterase TDP1 | Q9NUW8 | recombinant TDP1, AlphaScreen DNA substrate cleavage | Potency, µM (highest dose often 130 µM), for inactives: top-dose activity change, negative = inhibition, actives largely listed as inhibitors | 350,000 compounds, 0.28% hits | AID 485290; further: potency means the concentration at half of the fitted maximal effect; on the % scale 0 is the no-effect control and ±100 the full control effect; nearly all actives have a fitted effect of over 40% in size
Target sequence (Q9NUW8 whole entry, looked up): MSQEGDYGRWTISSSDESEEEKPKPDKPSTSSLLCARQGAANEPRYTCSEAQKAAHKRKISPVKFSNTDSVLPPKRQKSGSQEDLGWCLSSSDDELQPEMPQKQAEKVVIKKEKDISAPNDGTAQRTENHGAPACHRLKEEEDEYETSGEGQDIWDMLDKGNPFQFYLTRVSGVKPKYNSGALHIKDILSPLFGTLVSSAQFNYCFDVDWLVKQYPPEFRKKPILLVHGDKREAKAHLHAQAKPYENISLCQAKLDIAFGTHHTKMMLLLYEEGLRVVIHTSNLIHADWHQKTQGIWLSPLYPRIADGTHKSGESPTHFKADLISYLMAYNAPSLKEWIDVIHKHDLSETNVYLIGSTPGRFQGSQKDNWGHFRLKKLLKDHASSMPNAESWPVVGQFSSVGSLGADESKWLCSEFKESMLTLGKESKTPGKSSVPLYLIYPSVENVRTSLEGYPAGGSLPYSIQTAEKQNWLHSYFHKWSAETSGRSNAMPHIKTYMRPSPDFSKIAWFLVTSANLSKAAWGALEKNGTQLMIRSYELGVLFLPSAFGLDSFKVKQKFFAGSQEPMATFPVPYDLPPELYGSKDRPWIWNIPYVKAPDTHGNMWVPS
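Compounds were preincubated with Tdp1 (1 nM final) for 15 min at room temperature before substrate (15 nM final) started a 5 min reaction; beads (10 ug/ml final) were then added for 10 min before AlphaScreen detection.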
DT40 TDP1 CPT = growth inhibition of DT40 Tdp1-/-;hTDP1 cells with camptothecin (screen for TDP1 inhibitors); 420,000 compounds, 12% hits; Potency, µM (top dose mostly 46.2 µM), without a hit: top-dose activity change, negative = growth inhibition, most hits filed as inhibitors; chicken DT40 Tdp1-/-;hTDP1 cells + 20 nM CPT, ATP luminescence, 48 h; further: potency means the concentration at half of the fitted maximal effect; on the % scale 0 is the no-effect control and ±100 the full control effect; nearly all actives have a fitted effect of over 55% in size
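Chicken DT40 Tdp1-/- cells stably complemented with human TDP1 were seeded at 400 cells/well in medium containing 20 nM camptothecin, exposed to pin-transferred compounds, and grown at 37 °C for at least 48 hr. Viability was read as ATP luminescence.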
HepG2 viability = counter-screen for TGF-b inhibitors: cytotoxicity in HepG2 cells; 410,000 compounds, 0.76% hits; HepG2 CAGA-GFP viability, ATP luminescence, 18 h; Potency, µM (series often up to 46.1 µM), inactives show at the top dose activity change, negative = cytotoxicity, usual class: cytotoxic; further: potency means the concentration at half of the fitted maximal effect
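HepG2 CAGA-GFP cells (1000/well, DMEM with 1% FBS) received compound, then TGF-beta at 500 pg/mL final, and were incubated 18 hours at 37 degrees C. Viability was read by CellTiter-Glo luminescence. Media-only wells were set as complete cell-killing and DMSO as no toxicity.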
TGFb SMAD3 inh = blocks TGF-b signaling. HepG2 CAGA-GFP TGF-b/SMAD3 reporter, GFP fluorescence, 18 h; TGF-beta stimulated, 500 pg/mL final. Potency, µM (series often up to 46.1 µM), inactives show at the top dose activity, negative = inhibition, hits mostly inhibitors. 410,000 compounds, 1.2% hits. AID 588855; further: potency means the concentration at half of the fitted maximal effect; on the % scale 0 is the no-effect control and ±100 the full control effect; nearly all actives have a fitted effect of over 65% in size
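Read-out: total well GFP (ex488/em500-530) summed from mean per-cell fluorescence. Cells: HEPG2 CAGA-GFP, 1% FBS DMEM, 18 h at 37 degrees C with 500 pg/mL final TGF-beta. Unstimulated wells served as the full-inhibition control; stimulated DMSO wells = 0%.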
TDP1 cell noCPT = qHTS for Inhibitors of human tyrosyl-DNA phosphodiesterase 1 (TDP1): qHTS in cells in absence of CPT; DT40 Tdp1-/- hTDP1 cells, no CPT, ATP luminescence, 48 h; Potency, µM (doses to about 46.2 µM), inactives show at the highest dose activity change, negative = growth inhibition, hits mostly inhibitors; 420,000 compounds, 15% hits; further: potency means the concentration at half of the fitted maximal effect; on the % scale 0 is the no-effect control and ±100 the full control effect; nearly all actives have a fitted effect of over 55% in size
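Stably hTDP1-transfected Tdp1-null chicken DT40 cells were treated with library compounds minus camptothecin and grown for at least 48 hr at 37 °C, after which cellular ATP was quantified by luminescence.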
IL-1B inflam inh = inflammasome signaling inhibition, IL-1 beta readout; AID 743279; activity change, % at 57.5 µM; 360,000 compounds, 4.7% hits; THP-1 LPS/ATP IL-1B secretion, AlphaLISA, 16 h; stronger effect = lower value; in the data active means activity change below about -50%; inconclusive means mostly about -30% to -49%; further: on the % scale 0 is the no-effect control and ±100 the full control effect
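Secreted IL-1B measured by AlphaLISA bead assay after 16 h compound exposure of THP-1 cells; compounds (final up to 57.5 uM) added 1 h before LPS (250 ng/mL) and ATP (1.25 mM) stimulation; lower signal means less secretion.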
The depositor's hits bear a star; ? = inconclusive; / = no result given; [ ] = another dose, or the depositor's remark. Shown are actives, neighbours in structure and some others; about 18% of the full set was active somewhere. Unless noted, the call rests on the fitted dose curve; in most records, active means well fitted curve in the direction sought with a large enough effect; inconclusive means small, poorly fitted or top-dose-only effect, or another doubt; inactive means no such curve, though single readings can be large; an effect the other way counts as inactive or inconclusive.

SMILES	TDP1 block	DT40 TDP1 CPT	HepG2 viability	TGFb SMAD3 inh	TDP1 cell noCPT	IL-1B inflam inh
O=C(O)c1cc2ccccc2c(Cc2cc3ccccc3c(C(=O)O)c2O)c1O (tested in a mixture with another compound)	4.6%[21 µM]	/	/	/	/	/
c1ccc(-c2cc(CSc3nc4ccccc4[nH]3)on2)cc1	7.6%	11.6µM*	8.3%	-26.0%	20.6µM*	49.9
CCN(CC)C(=O)OCc1c(-c2ccccc2)ncc2ccccc12	2.7%	?	-10.7%	-8.4%	23.1µM*	-26.2
O=C(/C=C/c1cccc(Br)c1)N1CCN(c2cccc(C(F)(F)F)c2)CC1	-3.2%	-1.8%	-32.3%	?	12.5%	-24.7
Cc1ccccc1Nc1nnc(SCC(=O)Nc2ccccc2[N+](=O)[O-])s1	-0.6%	-9.4%	-7.0%	?	-17.7%	-10.9
CC1=NN(C(=O)c2ccco2)C(O)(c2ccccc2)C1 (stereo not given)	4.7%	1.03µM*	-42.4%	?	0.92µM*	5.3
O=C(C[N+]12CN3CN(CN(C3)C1)C2)c1ccc(Br)cc1	/	?	-6.5%	-3.6%	?	/
Cc1cccc(C)c1NC(=O)C1(C)CN(S(C)(=O)=O)CC(=O)N1CCCN1CCOCC1 (stereo not given)	/	21.8%	/	/	0.8%	-15.6
C=CCn1c(SCc2c(C)noc2C)nc2sc(C)c(C)c2c1=O	1.4%	20.6µM*	-22.4%	1.3%	18.4µM*	-21.9
COc1ccc(N(CC(=O)N2CCOCC2)S(C)(=O)=O)cc1	/	5.9%	-3.8%	10.2%	4.7%	-19.3
O=[N+]([O-])c1ccc2c(c1Nc1ccccc1Cl)=NC1(CCCCC1)N=2	7.5%	-25.8%	-20.9%	-8.2%	-2.7%	8.2
COc1ccc(C(=O)NCCNc2ccccc2[N+](=O)[O-])cc1	9.6%	?	6.9%	10.5%	-22.3%	?
CCN(CC)c1ccc(NC(=O)COc2ccccc2C)cc1S(=O)(=O)Nc1ccccc1OC	-10.3%	?	2.7%	-20.8%	14.6µM*	11.2
O=C1OC(=O)c2c(Cl)c(Cl)c(Cl)c(Cl)c21	5.9%	/	/	/	/	/
Cc1c(NC(=O)c2cccc3c(Cl)cccc23)cccc1-c1nc2ccccc2o1	3.2%	14.6µM*	-5.1%	-11.1%	20.6µM*	/
CCOC(=O)CC(NC(=O)N1CCC(CN2CCC(C)CC2)CC1)c1ccccc1 (stereo not given)	1.5%	5.4%	-2.2%	1.6%	3.0%	/
Cc1ccc(/C=N/NC(=O)c2ccccc2OCc2cccc(Br)c2)o1	4.9%	6.51µM*	-3.6%	?	7.31µM*	-99.4*
C=C(c1ccccc1)c1ccccc1N	-3.5%	10.7%	-6.7%	0.7%	5.1%	8.9
O=C1CCN(CCc2ccccc2)CCN1[C@H](COc1ccccc1)Cc1ccccc1	/	29.1µM*	-10.6%	?	11.2µM*	?
Cc1ccc(S(=O)(=O)NCC(=O)Nc2cccnc2)cc1C	-0.5%	-0.7%	-2.6%	-2.1%	-12.3%	21.2
N#Cc1ccccc1Cn1c(=O)n(CCCC(=O)NCc2ccc3c(c2)OCO3)c(=O)c2sccc21	-0.9%	?	-19.3%	-22.0%	?	/
CC(C)CC(C(=O)NCc1ccc(F)cc1)N1Cc2ccccc2C1=O (stereo not given)	5.0%	?	-3.9%	-0.5%	?	/
CCN1CCN(Cc2ccc(NC(=O)c3ccc(C)c(NC(=O)c4cccc(-c5cn[nH]c(=O)c5)c4)c3)cc2C(F)(F)F)CC1	/	?	-41.6%	-37.4%	16.4µM*	-96.5*
COc1ccc2sc3c(=O)[nH]c4ccccc4c3c2c1	2.0%	5.8µM*	-18.4%	7.2%	1.64µM*	12.3
CCn1nnnc1NCc1cccc(Cl)c1	4.3%	-15.4%	13.8%	?	-1.7%	10.4
SMILES	TDP1 block	DT40 TDP1 CPT	HepG2 viability	TGFb SMAD3 inh	TDP1 cell noCPT	IL-1B inflam inh
CNC(=O)c1sc(N2N=C3/C(=C\c4ccccc4)CCCC3C2c2ccccc2)nc1C (stereo not given)	/	?	-17.1%	1.8%	25.9µM*	-10.7
COc1cc(NC(=O)NCc2ccncc2)cc(OC)c1OC	3.9%	4.8%	0.0%	-0.5%	-1.9%	-1.4
CN(C)c1ccc(CNC(=O)C2CCN(Cc3cc4ccccc4n3Cc3ccccc3)CC2)cc1	13.2%	16.4µM*	-3.5%	4.2%	13µM*	/
COc1ccccc1NC(=O)c1c[nH]c2ccccc12	/	-29.7%	-30.3%	-17.1%	?	8.5
CCOc1ccc(NC(=O)C2CC(=O)N(c3ccc(C(C)C)cc3)C2)cc1 (stereo not given)	/	-2.3%	0.7%	24.8%	-4.2%	/
COc1ccc(Br)cc1CNC(=O)c1ccc2c(c1)N(Cc1ccc(C)cc1)CCS2	-2.0%	?	-7.3%	/	?	/
Cc1ccc(/C=C2/C(=O)N(c3ccccc3)C(=S)N2C)o1	2.6%	?	-31.1%	-16.1%	23.1µM*	0.0
COc1ccc(CC(=O)NCCc2ccc3c(c2)OCO3)cc1OC	/	5.6%	1.1%	-3.5%	?	0.6
COC(=O)[C@H](Cc1ccc(O)cc1)NC(=O)Cn1cnc2c(NCc3ccccc3)ncnc21	0.3%[56.1 µM]	1.0%	1.1%	-1.3%	0.4%	48.0
CCN(Cc1cccc(S(=O)(=O)O)c1)c1ccc(C(=C2C=CC(=[N+](CC)Cc3cccc(S(=O)(=O)O)c3)C=C2)c2ccc(O)cc2S(=O)(=O)O)cc1	/	-92.8%	-26.9%	?	-86.2%	/
C=CCn1c(C(CC)CC)nc2ccccc21	-2.8%	10.2%	-3.8%	27.5%	-24.0%	/
Cc1ccc(C(=O)OCC(=O)Nc2cccc(S(=O)(=O)N3CCCCC3)c2)s1	/	?	2.4%	3.3%	?	-14.3
COc1cc2c(cc1OC)-c1cc(N3CCc4ccccc43)nc(=O)n1CC2	0.0%	?	-17.3%	-1.3%	?	-65.7*
CCCNC(=O)c1ccc(COc2ccc(C(C)(C)C)cc2)o1	/	?	-19.7%	-2.3%	13µM*	-68.8*
CN(C)CCCN(C(=O)c1cc(Cl)sc1Cl)c1nc2cc3c(cc2s1)OCO3	7.3%	-41.3%	-38.4%	?	-25.4%	?
CC1CCN(c2nc(/C=C/c3ccccc3)nc3ccccc23)CC1	-0.6%	-3.1%	-24.2%	?	?	-30.0
